For eight compounds, Potency and outcome results are on record in PubChem BioAssay (Tox21).

Structures are written as SMILES. Several values for one entry are separate records, joined by “and”; a condition that tells them apart may be missing. Identical values can stand only once. A number with no mark means an inactive call. Records with an inconclusive call do not appear. Activity calls are given as the source filed them. Unless noted, the call rests on the fitted dose curve; in most records, active means well fitted curve in the direction sought with a large enough effect in the repeat runs; inconclusive means weak or mixed curves; inactive means no such curve, though single readings can be large; an effect the other way counts as inactive or inconclusive.

Experiment [1] has as its target Estrogen receptor beta (Homo sapiens) (UniProt Q92731). In words: qHTS assay to identify small molecule agonists of the estrogen receptor beta (ER-beta) signaling pathway (AID 1259377; active means well fitted activation curve with a large enough effect in the signal ratio in the repeat runs, not every such curve was filed as active; the % refers to the signal ratio). A digest of the protocol: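 Measured by fluorescence intensity from a B/G FRET beta-lactamase substrate (2 h, room temperature) in ER-beta-UAS-bla HEK293T cells treated with DMSO-dissolved compounds for 16 hr at 37C and 5% CO2.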

Experiment [2] in a line: qHTS assay to identify small molecule agonists of the androgen receptor (AR) signaling pathway in the presence of an antagonist - cell viability counter screen (AID 1259379). Further: nearly all actives have a fitted effect of over 25% in size. Further: potency means the concentration at half of the fitted maximal effect. A digest of the protocol: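 Cells: MDA-kb2 (MMTV-luc, AR and GR elements), 3,000/well, 5 hr settle. Added: nilutamide 3.0uM final, then compounds (15 conc.). Incubation: 16 hr, 37C, no CO2. Read-out: CellTiter-Fluor, 1 hr, fluorescence.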

Experiment [3] is described as follows: qHTS assay to identify small molecule agonists of the estrogen receptor beta (ER-beta) signaling pathway - cell viability counter screen (AID 1259380). Further: nearly all actives have a fitted effect of over 30% in size. Further: potency means the concentration at half of the fitted maximal effect. An outline of the steps: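 HEK293T ER-beta-UAS-bla; 2% CS-FBS; 6 hr pre-plate, 16 hr cpd at 37C/5% CO2; LiveBLAzer read first, then CellTiter-Glo 30 min RT, luminescence.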
Experiment [4] can be described thus: qHTS assay to identify small molecule antagonists of the estrogen receptor beta (ER-beta) signaling pathway - cell viability counter screen (AID 1259382). Further: nearly all actives have a fitted effect of over 55% in size. Further: potency means the concentration at half of the fitted maximal effect. A digest of the protocol: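 Cells: ER-beta-UAS-bla HEK293T, 2,000/well, 2% CS-FBS, 6 hr settle. Cpd + E2 (1nM final), 16 hr, 37C/5% CO2. Bla FRET substrate 2 hr RT, then CellTiter-Glo 30 min RT, luminescence.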

In experiment [5] the target is Estrogen receptor (Homo sapiens) (UniProt P03372). Nature of the experiment: qHTS assay to identify small molecule agonists of the estrogen receptor alpha (ER-alpha) signaling pathway in the presence of an antagonist (AID 1259383; calls by dose curve; further: nearly all actives have a fitted effect of over 15% in size; further: potency means the concentration at half of the fitted maximal effect; on activation: top concentration of the series differs between compounds). A digest of the protocol:
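VM7Luc4E2, endog. ER-alpha + 4×ERE-luc; charcoal-stripped FBS, phenol red-free, 5 d; 24hr plating; +10.0nM ICI-182,780 (final); cpds 15 conc, 22hr, 37C/5% CO2; ONE-Glo luminescence.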

Experiment [6] is described as follows: qHTS assay to identify small molecule agonists or antagonists of the thyroid stimulating hormone receptor (TSHR) signaling pathway - wild type cell line counter screen (AID 1259384; calls by dose curve). An outline of the steps:
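Wild-type HEK293 cells were plated 18 h at 37 C/5% CO2, pin-dosed with compound plus Ro20-1724 medium, held 30 min at room temperature, then given cAMP-d2 and anti-cAMP-cryptate; fluorescence was read after 1 h. Fifteen concentrations, triplicate.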

Experiment [7] can be described thus: qHTS assay to identify small molecule agonists of the estrogen receptor alpha (ER-alpha) signaling pathway in the presence of an antagonist - cell viability counter screen (AID 1259386).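 Further: series mostly up to about 92 µM; cells exposed to compounds for 22 h at 37 °C before the viability read; nearly all actives have a fitted effect of over 30% in size.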 An outline of the steps: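 VM7Luc4E2, stripped-serum pre-culture 5 d; 24hr plating; +ICI-182,780 10.0nM final; cpds 15 conc, 22hr, 37C/5% CO2; CellTiter-Fluor added at 21hr, fluorescence 1hr later.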

For experiment [8], the target named is Progesterone receptor (Homo sapiens) (UniProt P06401). In words: qHTS assay to identify small molecule agonists of the progesterone receptor (PR) signaling pathway (AID 1346784; calls by dose curve; further: nearly all actives have a fitted effect of over 30% in size). A digest of the protocol:
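The screen uses PR-UAS-bla HEK 293T cells in charcoal-stripped serum (2%). Compounds are applied for 16 hr at 37C after a 6 hr pre-incubation, and reporter activity is detected with a FRET beta-lactamase substrate after 2 hr at room temperature.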

A short description of experiment [9]: qHTS assay to identify small molecule agonists of the TGF-beta/Smad signaling pathway - cell viability counter screen (AID 1346829). Further: top concentration of the series differs between compounds; nearly all actives have a fitted effect of over 45% in size. A digest of the protocol: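 SBE-bla HEK 293T cells plated overnight, compound exposure 5 hr at 37 C. Viability read in the same wells by CellTiter-Glo luminescence after 30 min at room temperature, following the beta-lactamase read.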

The target of experiment [10] is Thyrotropin-releasing hormone receptor (Homo sapiens) (UniProt P34981). In words: qHTS assay to identify small molecule antagonists of the thyrotropin-releasing hormone receptor (TRHR) signaling pathway (AID 1346877; active means well fitted inhibition curve with a large enough effect in the repeat runs, not every such curve was filed as active; further: series mostly up to about 51 µM). An outline of the steps: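 Intracellular calcium fluorescence, read kinetically every second over 3 min, reports TRH-evoked signalling in HEK293 cells carrying TRHR. Test compounds were added 5 min ahead of a 1 nM TRH challenge.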
Sequence of Thyrotropin-releasing hormone receptor (Homo sapiens) (P34981 whole entry, looked up): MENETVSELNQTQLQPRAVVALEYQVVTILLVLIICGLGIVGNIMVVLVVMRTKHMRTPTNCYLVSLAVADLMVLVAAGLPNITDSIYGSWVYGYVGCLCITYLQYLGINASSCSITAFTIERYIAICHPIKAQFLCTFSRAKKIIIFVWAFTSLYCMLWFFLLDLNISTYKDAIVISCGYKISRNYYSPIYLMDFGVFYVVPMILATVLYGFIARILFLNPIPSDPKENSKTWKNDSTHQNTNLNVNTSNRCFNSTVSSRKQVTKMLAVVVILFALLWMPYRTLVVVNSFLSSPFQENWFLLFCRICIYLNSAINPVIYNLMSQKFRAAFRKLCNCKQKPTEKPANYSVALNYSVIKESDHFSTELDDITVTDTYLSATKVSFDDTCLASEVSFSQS

The target is the same in experiment [11]. Nature of the experiment: qHTS assay to identify small molecule agonists of the thyrotropin-releasing hormone receptor (TRHR) signaling pathway (AID 1346891; calls by dose curve;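 further: HEK293 cells expressing TRHR with calcium dye readout; series mostly up to about 58 µM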). A digest of the protocol:
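Kinetic fluorescence (3 min, 1 s intervals) reported intracellular calcium after compound transfer onto TRHR-Hek293 cells pre-loaded with dye for 2 h at 37 °C.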

Experiment [12] in a line: Human pregnane X receptor (PXR) small molecule agonists, qHTS cell viability counter screen (AID 1346977). Further: nearly all actives have a fitted effect of over 50% in size. Further: potency means the concentration at half of the fitted maximal effect. A digest of the protocol:
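HepG2 cells stably carrying the PXR-Luc reporter are cultured with 5% charcoal-stripped FBS and treated with compounds for 24hr. CellTiter-Fluor is added at 23hr and fluorescence is read after 1hr.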

The target in experiment [13] is Estrogen receptor beta (Homo sapiens) (UniProt Q92731). In words: qHTS assay to identify small molecule antagonists of the estrogen receptor beta (ER-beta) signaling pathway (AID 1259378; active means well fitted inhibition curve with a large enough effect in the signal ratio in the repeat runs, not every such curve was filed as active; the % refers to the signal ratio; further: potency means the concentration at half of the fitted maximal effect). An outline of the steps:
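ER-beta-UAS-bla HEK293T (GripTite) cells in 2% charcoal-stripped FBS medium were preincubated 6 hr at 37C, dosed with compound, then stimulated with 1 nM E2 (final) for 16 hr; beta-lactamase reporter read by B/G FRET fluorescence after 2 hr substrate loading.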

In experiment [14] the target is Androgen receptor (Homo sapiens) (UniProt P10275). Nature of the experiment: qHTS assay to identify small molecule agonists of the androgen receptor (AR) signaling pathway in the presence of an antagonist (AID 1259381; calls by dose curve; further: nearly all actives have a fitted effect of over 15% in size). A digest of the protocol:
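MDA-kb2 cells, 3,000/well, rested 5hr at 37C/0% CO2 → nilutamide 3.0uM final or buffer → compounds, 15 conc. → 16hr at 37C → ONE-Glo, 30min RT → luminescence.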

The target in experiment [15] is Thyrotropin receptor (Homo sapiens) (UniProt P16473). In words: qHTS assay to identify small molecule antagonists of the thyroid stimulating hormone receptor (TSHR) signaling pathway (AID 1259385; calls by dose curve; further: nearly all actives have a fitted effect of over 20% in size). An outline of the steps:
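TSHR-HEK293 cells were plated and held 18 h at 37C/5% CO2, then given compound plus Ro20-1724 and stimulated with TSH at 1.5 ng/mL final. After 30 min at room temperature, cAMP was detected with cAMP-d2/anti-cAMP-cryptate (1 h) by fluorescence.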

Experiment [16] addresses Progesterone receptor (Homo sapiens) (UniProt P06401). In words: qHTS assay to identify small molecule antagonists of the progesterone receptor (PR) signaling pathway (AID 1346795; active means well fitted inhibition curve with a large enough effect in the signal ratio in the repeat runs, not every such curve was filed as active; the % refers to the signal ratio; further: potency means the concentration at half of the fitted maximal effect). A digest of the protocol:
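After 6 hr plating at 37C in 2% stripped-serum medium, PR-UAS-bla HEK293T cells got compounds, then 1 nM R5020. Sixteen hours later, LiveBLAzer substrate was applied for 2 hr at room temperature and fluorescence was recorded.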

Experiment [17] in a line: qHTS assay to identify small molecule antagonists of the progesterone receptor (PR) signaling pathway - cell viability counter screen (AID 1346798). Further: series mostly up to about 92 µM; nearly all actives have a fitted effect of over 50% in size. A digest of the protocol: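 Viability was determined by ATP-based luminescence (CellTiter-Glo) in PR-UAS-bla HEK293T cells cultured in 2% charcoal-stripped serum and incubated 16 hr with compounds under R5020 stimulation.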

The nature of experiment [18]: qHTS assay to identify small molecule agonists of the progesterone receptor (PR) signaling pathway - cell viability counter screen (AID 1346799; calls by dose curve; further: nearly all actives have a fitted effect of over 45% in size). A digest of the protocol: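 Viability was scored by ATP luminescence (CellTiter-Glo, 30 min, room temperature) in the same wells used for the reporter readout, after 16 hr compound exposure of PR-UAS-bla HEK293T cells.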

The nature of experiment [19]: qHTS assay to identify small molecule antagonists of the TGF-beta/Smad signaling pathway - cell viability counter screen (AID 1346824). Further: nearly all actives have a fitted effect of over 50% in size. A digest of the protocol: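 SBE-bla HEK 293T cells were plated overnight at 37 C, then given compounds in DMSO plus TGF-beta1 (added as 0.25 ng/mL solution) for 5 hr. After the bla read, CellTiter-Glo was added to the same wells and luminescence read after 30 min at room temperature.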

Experiment [20] is described as follows: qHTS assay to identify small molecule agonists of the TGF-beta/Smad signaling pathway (AID 1346859; active means well fitted activation curve with a large enough effect in the signal ratio in the repeat runs, not every such curve was filed as active; the % refers to the signal ratio; further: series mostly up to about 77 µM). An outline of the steps: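 Dual-wavelength fluorescence (460/530 nm emission) quantified beta-lactamase expression under the Smad binding element in HEK 293T cells following 5 hr compound treatment at 37 C.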

Sequence of Estrogen receptor (Homo sapiens) (P03372 whole entry, looked up): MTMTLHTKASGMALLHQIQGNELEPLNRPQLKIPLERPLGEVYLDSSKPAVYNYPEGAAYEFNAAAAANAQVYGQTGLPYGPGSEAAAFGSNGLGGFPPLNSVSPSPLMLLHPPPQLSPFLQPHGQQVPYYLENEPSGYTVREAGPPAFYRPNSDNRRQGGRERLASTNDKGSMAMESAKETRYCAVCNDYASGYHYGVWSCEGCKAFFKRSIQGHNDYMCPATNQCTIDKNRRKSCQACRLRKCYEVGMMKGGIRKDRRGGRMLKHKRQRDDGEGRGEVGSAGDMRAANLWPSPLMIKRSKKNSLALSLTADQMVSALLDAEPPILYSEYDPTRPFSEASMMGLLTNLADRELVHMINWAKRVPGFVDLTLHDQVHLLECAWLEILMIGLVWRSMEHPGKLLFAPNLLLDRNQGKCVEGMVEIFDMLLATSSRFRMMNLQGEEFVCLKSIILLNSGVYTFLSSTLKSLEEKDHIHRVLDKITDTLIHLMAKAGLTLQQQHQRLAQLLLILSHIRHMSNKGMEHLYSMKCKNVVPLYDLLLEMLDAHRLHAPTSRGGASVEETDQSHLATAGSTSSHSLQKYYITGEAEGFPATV
Sequence of Estrogen receptor beta (Homo sapiens) (Q92731 whole entry, looked up): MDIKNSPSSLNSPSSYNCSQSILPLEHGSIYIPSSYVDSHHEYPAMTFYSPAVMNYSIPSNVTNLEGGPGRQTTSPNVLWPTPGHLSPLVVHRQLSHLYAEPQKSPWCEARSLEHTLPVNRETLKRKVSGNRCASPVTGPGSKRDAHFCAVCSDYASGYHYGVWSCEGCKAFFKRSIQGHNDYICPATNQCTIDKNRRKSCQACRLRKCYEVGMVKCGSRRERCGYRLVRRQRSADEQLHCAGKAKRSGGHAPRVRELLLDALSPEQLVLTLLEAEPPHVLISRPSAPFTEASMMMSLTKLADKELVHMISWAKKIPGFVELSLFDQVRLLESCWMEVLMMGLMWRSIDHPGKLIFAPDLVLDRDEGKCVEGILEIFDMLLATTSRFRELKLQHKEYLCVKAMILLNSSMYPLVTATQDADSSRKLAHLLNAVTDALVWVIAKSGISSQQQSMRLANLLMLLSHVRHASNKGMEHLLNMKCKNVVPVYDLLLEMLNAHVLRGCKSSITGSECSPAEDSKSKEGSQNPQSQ
Sequence of Thyrotropin receptor (Homo sapiens) (P16473 whole entry, looked up): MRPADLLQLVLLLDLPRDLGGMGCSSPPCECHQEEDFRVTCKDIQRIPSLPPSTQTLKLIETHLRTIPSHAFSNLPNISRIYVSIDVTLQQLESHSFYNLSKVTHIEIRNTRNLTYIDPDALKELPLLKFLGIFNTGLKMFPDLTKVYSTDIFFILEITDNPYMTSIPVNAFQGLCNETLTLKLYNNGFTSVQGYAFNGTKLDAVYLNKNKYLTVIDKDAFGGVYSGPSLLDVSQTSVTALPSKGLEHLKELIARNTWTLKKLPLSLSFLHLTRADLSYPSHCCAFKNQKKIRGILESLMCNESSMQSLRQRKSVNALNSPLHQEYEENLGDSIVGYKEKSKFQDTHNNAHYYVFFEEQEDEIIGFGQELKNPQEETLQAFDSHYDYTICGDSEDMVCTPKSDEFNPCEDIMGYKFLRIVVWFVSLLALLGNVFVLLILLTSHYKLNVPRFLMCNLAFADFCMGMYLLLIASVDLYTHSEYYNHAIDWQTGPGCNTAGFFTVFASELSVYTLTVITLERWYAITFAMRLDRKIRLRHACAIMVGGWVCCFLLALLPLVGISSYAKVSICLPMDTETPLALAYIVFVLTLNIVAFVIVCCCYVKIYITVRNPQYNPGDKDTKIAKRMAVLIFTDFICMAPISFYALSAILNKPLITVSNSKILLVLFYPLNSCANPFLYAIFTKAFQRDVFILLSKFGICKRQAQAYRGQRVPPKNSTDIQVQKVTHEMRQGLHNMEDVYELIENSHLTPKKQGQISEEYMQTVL
Sequence of Androgen receptor (Homo sapiens) (P10275 whole entry, looked up): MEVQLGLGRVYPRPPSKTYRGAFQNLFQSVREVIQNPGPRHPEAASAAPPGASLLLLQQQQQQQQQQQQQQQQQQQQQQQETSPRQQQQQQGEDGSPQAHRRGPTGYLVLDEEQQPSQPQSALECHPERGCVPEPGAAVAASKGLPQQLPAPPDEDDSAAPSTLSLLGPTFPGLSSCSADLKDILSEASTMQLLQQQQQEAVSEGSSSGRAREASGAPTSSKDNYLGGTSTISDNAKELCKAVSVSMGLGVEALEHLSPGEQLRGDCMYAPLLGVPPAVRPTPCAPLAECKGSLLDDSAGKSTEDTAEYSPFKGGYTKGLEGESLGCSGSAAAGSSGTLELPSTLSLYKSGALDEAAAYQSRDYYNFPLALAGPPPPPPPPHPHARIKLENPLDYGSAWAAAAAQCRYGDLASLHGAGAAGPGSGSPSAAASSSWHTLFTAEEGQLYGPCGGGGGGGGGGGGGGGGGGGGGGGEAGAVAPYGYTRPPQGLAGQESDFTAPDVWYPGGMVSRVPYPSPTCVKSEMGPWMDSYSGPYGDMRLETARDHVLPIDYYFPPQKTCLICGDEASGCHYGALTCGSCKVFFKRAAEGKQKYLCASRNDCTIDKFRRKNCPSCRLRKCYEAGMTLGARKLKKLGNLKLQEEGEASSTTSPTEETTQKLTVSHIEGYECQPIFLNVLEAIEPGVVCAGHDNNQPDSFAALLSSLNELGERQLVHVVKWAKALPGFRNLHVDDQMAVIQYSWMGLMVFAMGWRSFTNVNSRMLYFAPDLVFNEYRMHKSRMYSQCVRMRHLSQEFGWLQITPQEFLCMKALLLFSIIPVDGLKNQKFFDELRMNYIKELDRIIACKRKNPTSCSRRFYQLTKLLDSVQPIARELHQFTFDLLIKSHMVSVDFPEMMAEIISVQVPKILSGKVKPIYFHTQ
Sequence of Progesterone receptor (Homo sapiens) (P06401 whole entry, looked up): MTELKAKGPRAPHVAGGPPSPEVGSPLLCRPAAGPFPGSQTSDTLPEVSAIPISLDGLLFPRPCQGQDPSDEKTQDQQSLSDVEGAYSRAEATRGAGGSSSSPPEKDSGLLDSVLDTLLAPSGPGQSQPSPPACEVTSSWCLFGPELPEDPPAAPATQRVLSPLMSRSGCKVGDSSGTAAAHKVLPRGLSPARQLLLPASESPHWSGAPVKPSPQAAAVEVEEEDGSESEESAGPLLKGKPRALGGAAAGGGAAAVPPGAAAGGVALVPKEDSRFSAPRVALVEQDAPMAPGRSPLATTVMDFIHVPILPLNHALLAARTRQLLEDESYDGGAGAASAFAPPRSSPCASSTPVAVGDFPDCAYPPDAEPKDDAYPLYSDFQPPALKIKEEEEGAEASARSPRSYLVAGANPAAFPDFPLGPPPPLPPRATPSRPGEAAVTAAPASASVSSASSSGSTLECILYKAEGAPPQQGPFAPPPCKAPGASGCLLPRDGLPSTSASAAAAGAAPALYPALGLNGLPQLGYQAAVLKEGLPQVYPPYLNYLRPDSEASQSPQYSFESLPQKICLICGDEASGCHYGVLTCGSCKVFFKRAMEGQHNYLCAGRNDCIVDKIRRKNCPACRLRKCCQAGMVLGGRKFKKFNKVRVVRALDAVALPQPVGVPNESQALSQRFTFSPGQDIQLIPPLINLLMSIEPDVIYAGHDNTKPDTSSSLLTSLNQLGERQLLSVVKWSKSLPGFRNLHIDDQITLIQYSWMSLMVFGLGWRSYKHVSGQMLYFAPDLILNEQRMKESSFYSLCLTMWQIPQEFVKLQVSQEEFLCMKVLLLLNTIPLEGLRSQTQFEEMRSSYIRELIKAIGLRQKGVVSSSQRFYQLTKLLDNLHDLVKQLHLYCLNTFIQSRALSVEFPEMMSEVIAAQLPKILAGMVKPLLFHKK

For `CC(C(O)c1ccccc1)N(C)CCOC(c1ccccc1)c1ccccc1` (stereo unspecified), the Potency result in experiment [1], in experiment [5], in experiment [7], in experiment [9], in experiment [10] and in [11] was “inactive” each time. The Potency in [2] is 29.8 µM (active); in experiment [3], 29.8 µM (active); in experiment [4], 18.8 µM (active); in [12], 29.8 µM (active). Moreover, the result in experiment [6] and in experiment [8] was inactive.

With `CC(C)CCOCCC(C)C`, the Potency entry in [13], in experiment [2], in experiment [3], in experiment [14], in experiment [4] and in [5] was “inactive” each time. For the same compound, the Potency entry in experiment [15], in experiment [7], in experiment [16], in experiment [17], in experiment [18] and in experiment [19] was “inactive” each time. Also, the Potency entry in [20] and in experiment [12] was “inactive” each time. Further, the compound was called inactive in experiment [6] and in [8].

Regarding `CCCCCCCOC(=O)c1ccc(O)cc1`, the Potency entry in [1], in experiment [7], in [17], in experiment [19], in experiment [20] and in experiment [12] was “inactive” throughout. In addition, the Potency in experiment [3] is 30.7 µM (active) and 24.3 µM (active); in experiment [5], 48.6 µM (active); in [16] it was 24.4 µM (active) and 38.6 µM (active).

In the case of `COC(=O)CC#N`, the Potency result in experiment [1], in experiment [13], in [3], in experiment [4], in experiment [5] and in [15] was “inactive” throughout. For the same compound, the Potency entry in experiment [7], in [16], in experiment [17], in experiment [18], in experiment [19] and in [20] was “inactive” throughout. Moreover, the Potency entry in [10], in [11] and in experiment [12] was “inactive” throughout. The compound was classed as inactive in [8].

On to `CCCCCCS`, for which the Potency entry in [13], in [2], in [3], in [14], in experiment [4] and in experiment [5] was “inactive” each time. The Potency entry in experiment [15], in experiment [7], in experiment [16], in experiment [17], in experiment [18] and in [9] was “inactive” throughout. Also, the Potency result in [20], in experiment [10], in experiment [11] and in experiment [12] was “inactive” each time. Moreover, the compound was classed as inactive in experiment [6] and in experiment [8].

In the case of `CN(C)CCOC(c1ccccc1)c1ccccc1` (tested in a mixture with another compound), the Potency entry in [1], in experiment [14], in experiment [5], in experiment [15], in [19] and in experiment [9] was “inactive” in each case. The Potency entry in experiment [20], in experiment [10] and in experiment [11] was “inactive” throughout. In experiment [6], the compound was classed as inactive.

Regarding `CCCCCCCC/C=C/CCCOC(C)=O`, the Potency result in experiment [1], in experiment [13], in [3], in experiment [4], in [5] and in experiment [15] was “inactive” throughout. Also, the Potency result in [7], in [16], in experiment [17], in [18], in experiment [9] and in experiment [20] was “inactive” throughout. Moreover, the Potency result in [10], in [11] and in experiment [12] was “inactive” throughout. In addition, the compound was classed as inactive in experiment [8].

With `COc1cc(C(=O)NS(=O)(=O)c2ccccc2C)ccc1Cc1cn(C)c2ccc(NC(=O)OC3CCCC3)cc12`, the Potency entry in experiment [1], in experiment [5], in [15], in experiment [7], in [17] and in experiment [18] was “inactive” throughout. In addition, the Potency entry in experiment [19], in [20], in experiment [10], in experiment [11] and in [12] was “inactive” throughout. The Potency in experiment [13] and in experiment [3] was 13.3 µM (active) each time. The outcome in experiment [6] was inactive.
